Measurements taken from PubChem BioAssay (NCI).
This is part of a sample that, as a whole, favours compounds with a hit. Of some 83,000 tested, about 20% had one in any assay.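 Cells were grown in 96-well plates and exposed to the test compound at a single concentration for 48 hours; results are reported as percent growth, with values below 10 considered active.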 Active and inactive are the calls of the source.

Test system: HCC-2998 colon
Experiment: NCI-60 one-dose screen, 48 h (100 = growth as untreated, 0 = no growth, -100 = all killed)
Conditions: 10 µM unless noted
Protocol: Growth inhibition of the HCC-2998 human tumor cell line is measured as a screen for anti-cancer activity. Cells are grown in 96 well plates and exposed to the test compound for 48 hours. Compounds are tested at a single concentration, which is 10^-5 M for most compounds. The reported endpoint is percent growth (GI% or GIPRCNT), where numbers from 0 - 100% represent growth inhibition, and numbers from -100% - 0 represent cell death. For example, a value of 40 represents 60% growth inhibition. A value of 0 means no net growth occurred over the course of the experiment. A value of -40 indicates 40% of cells at the beginning of the experiment died by the end of the experiment. A value of -100 means all cells are dead at the end of the experiment.
NCI-60 Human Tumor Cell Lines Screen was performed using the standard one-dose NCI protocol, which is described in more detail at https://dtp.cancer.gov/discovery_development/nci-60/default.htm.
Compounds with GIPRCNT values below 10 were considered active. Activity score was based on GIPRCNT using the following formula: […]
Score is 0 for GIPRCNT values of 100 or above, 50 for GIPRCNT values of 0, and 100 for GIPRCNT values of -100.

| Structure (SMILES) | growth |
| --- | --- |
| Fc1ccc(-c2cc3nc(C(Cl)Cl)nc(-c4ccccc4)n3n2)cc1 | -47.1% (active) |
| CN1CCN(Cc2ccc(NC(=O)c3cncc(C#Cc4cnc5[nH]ncc5c4)c3)cc2C(F)(F)F)CC1 | 45.7% (inactive) |
| O=c1/c(=C\c2ccc(-c3ccccc3)o2)sc2nc(-c3ccccc3)nn12 | 113% (inactive) |
| Cc1sc2c(c1C)c(=O)nc1c(-c3nc(-c4ccc(F)cc4)no3)n[nH]n12 | 104% (inactive) |
| O=C(CCCN1C(=O)/C(=C/c2ccccc2F)SC1=S)N1CCOCC1 | 119% (inactive) |
| Clc1ccc2oc3c(NCCCn4ccnc4)c4ccccc4nc3c2c1 | 55.2% (inactive) |
| Clc1ccc(Cc2nnc3sc(-c4cccnc4)nn23)cc1 | 105% (inactive) |
| N#Cc1c(-c2ccc(Cl)cc2)nc(SCc2ccccc2)nc1N1CCNCC1 | -37.3% (active) |
| COc1cc(-c2ccc3ncnc(NC(C)c4ccccc4)c3c2)cnc1OC (stereo not given) | 69.8% (inactive) |
| COc1cc2nc(-c3ccc(C)cc3)cc(OCCCNCC3CCCO3)c2cc1OC (stereo not given) | 83.4% (inactive) |
| CN1CCN(Cc2ccc(NC(=O)c3cncc(C#Cc4cnc5ccc(N6CCSCC6)nn45)c3)cc2C(F)(F)F)CC1 | -51.2% (active) |
| O=C(NNc1nc2cc(F)ccc2n2c(CN3CC4(COC4)C3)ccc12)c1cnccn1 | 57.3% (inactive) |
| N[C@@H](Cc1cn(-c2ccnc3ccccc23)nn1)C(=O)O | 104% (inactive) |
| [Cl][Ru].c1ccc(-c2cccc(-c3ccccn3)n2)nc1.c1ccc(-c2ccnc3c2ccc2c(-c4ccccc4)ccnc23)cc1 | 31.3% (inactive) |
| Cc1nc(-c2cc3ccccc3oc2=O)ccc1C(=O)/C=C/c1ccc(N2CCOCC2)cc1 | 83.9% (inactive) |
| CC(C)(C)Nc1nc2c(OCCc3ccccc3)cccn2c1-c1ccc(O)cc1 | 52.2% (inactive) |
| COc1ccccc1/C=C/C=N/NC1=NC2C(S1)N(C)C(=O)N2C (stereo not given) | 68.3% (inactive) |
| Clc1ccc2c(NCCCn3ccnc3)c3oc4ccccc4c3nc2c1 | 40.8% (inactive) |
| CC(=O)Oc1ccccc1C(=O)Nc1ccc(C(=O)/C=C/c2cccs2)cc1 | 109% (inactive) |
| COc1ccc(-c2nc3ccc(-c4nnc(SCC(=O)Nc5ccc(C(=O)/C=C/c6ccccc6)cc5)o4)cc3[nH]2)cc1OC | 123% (inactive) |

| Structure (SMILES) | growth |
| --- | --- |
| O=C(N/N=C/c1cccs1)c1[nH]c2ccc(Br)cc2c1-c1ccccc1 | 24.1% (inactive) |
| C#C[C@]1(O)CC[C@H]2[C@@H]3CC=C4c5sc(Nc6ccc(Cl)cn6)nc5CC[C@]4(C)[C@H]3CC[C@@]21C | 80% (inactive) |
| Nc1cc(-c2c[nH]c3ccc(Cl)cc23)nc2cc(-c3c[nH]c4ccc(Cl)cc34)nn12 | 20.1% (inactive) |
| N#Cc1c(-c2ccc(Cl)cc2)nc(SCc2ccc(F)cc2)nc1N1CCNCC1 | -31.8% (active) |
| Cc1cc2nc3c4cc(Cl)ccc4n(CC(=S)NCCN(C)C)c3nc2cc1C | -82.9% (active) |
| CCOC(=O)c1c(Nc2ccccc2)nn2c(N)c(C#N)c(-c3ccccc3)nc12 | 97% (inactive) |
| COc1cc(-c2nc3ccc(-c4nnc(SCC(=O)Nc5ccc(C(C)=O)cc5)o4)cc3[nH]2)cc(OC)c1OC | 112% (inactive) |
| CC(C)NC(=O)c1cc(-c2ccc(NC(=O)Nc3ccc(N4CCOCC4)c(C(F)(F)F)c3)cc2)nc2cccnc12 | 106% (inactive) |
| COC(=O)c1ccc(NC(=S)N2CCc3ccc([N+](=O)[O-])cc3C2)cc1O | 110% (inactive) |
| CCN1C(=S)N(c2ccccc2)C2NC(=O)N(/N=C/C=C/c3ccccc3OC)C21 (stereo not given) | 130% (inactive) |
| COC(=O)C(C)NS(=O)(=O)/N=C1\NC(=O)NC1=C(Cl)Cl (stereo not given) | 113% (inactive) |
| Clc1ccc2c(OCCCN3CCOCC3)c3oc4ccccc4c3nc2c1 | 46% (inactive) |
| COc1ccc(C(=O)/C=C/c2ccc(Oc3nc(NCCO)nc(N4CCOCC4)n3)c(OC)c2)cc1 | 99.8% (inactive) |
| COc1ccc(/C=N/Nc2ccnc3cc(Cl)ccc23)cc1Cl | -39.9% (active) |
| COc1ccc2[nH]cc(-c3cc(N)n4nc(-c5c[nH]c6ccc(OC)cc56)cc4n3)c2c1 | -4.06% (active) |
| Oc1c(Cl)cc(Cl)c2ccc(CN3CCCCC3)nc12 | 65% (inactive) |
| COc1cc2nc(-c3ccc(Cl)cc3)cc(OCCCNCC3CCCO3)c2cc1OC (stereo not given) | 70.6% (inactive) |
| C/C(=N\NC(N)=O)c1c(O)sc(=O)[nH]c1=O | 110% (inactive) |
| N#Cc1c(-c2ccc(Cl)cc2)nc2c(-c3ccccc3)c(Nc3ccccc3)nn2c1N | 90.7% (inactive) |
| CN(C)CCCOc1c2ccccc2nc2c1oc1ccc(Cl)cc12 | 11.1% (inactive) |
